According to PubChem BioAssay AID1159580 (chemical genetic matrix, 2015):
Out of some 5,500 compounds screened, about 2,000 (36%) were called active. Not shown: some 18% with an inconclusive outcome. Rule as the data show it: active = normalized growth mostly below about 0.91 (no sharp cut-off); inconclusive = no clear call, values can overlap the other calls; inactive = mostly above about 0.92. This is one part of the list.

Assay: chemical genetic growth profiling, strain panel (AID 1159580);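 also: tested at 20 µM; growth read once vehicle control cultures reached saturation at 30 °C; 1 = growth at the plate median or of vehicle wells; lower values mean less growth of the strain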
Settings: S. cerevisiae deletion strains, growth OD
[1] = locus YDR150W, strain NUM1, hits give low values
[2] = locus YGR078C, strain PAC10, hits give low values
[3] = locus YJR075W, strain HOC1, hits give low values
[4] = locus YMR263W, strain SAP30, hits give low values

Measured: normalized growth

OC[C@H]1O[C@@H](n2cnc3c(NCCc4ccccc4)ncnc32)C(O)[C@H]1O (some centres undefined)
inactive: locus YAL040C, strain CLN3, hits give low values 0.979 | locus YCL061C, strain MRC1 (second series), hits give low values 0.999 | [1] 0.993 | locus YDR363W, strain ESC2, hits give low values 0.954 | locus YER002W, strain NOP16, hits give low values 1.02 | [2] 0.996 | [3] 0.993 | [4] 0.998 | locus YMR307W, strain GAS1, hits give low values 0.997 | locus YNL128W, strain TEP1, hits give low values 0.989 | locus YNL175C, strain NOP13, hits give low values 0.991 | locus YNL197C, strain WHI3, hits give low values 0.991 | locus YNL224C, strain SQS1, hits give low values 1.01 | locus YOR083W, strain WHI5 (second series), hits give low values 0.997

Cc1cc(C)c(I)c(C)c1
inactive: locus YAL013W, strain DEP1, hits give low values 1 | locus YBR229C, strain ROT2, hits give low values 1.02 | locus YDL101C, strain DUN1, hits give low values 0.987 | [1] 0.984 | locus YEL061C, strain CIN8, hits give low values 1.05 | [2] 0.995 | locus YHR030C, strain SLT2, hits give low values 1.12 | locus YHR087W, strain rtc3, hits give low values 1.09 | locus YJR043C, strain POL32, hits give low values 1.01 | [3] 1.02 | locus YKL190W, strain CNB1, hits give low values 0.99 | locus YLR039C, strain RIC1, hits give low values 1.05 | locus YLR058C, strain SHM2 (second series), hits give low values 1.02 | locus YLR085C, strain ARP6, hits give low values 1.01 | locus YLR262C, strain YPT6, hits give low values 1.05 | locus YML094W, strain GIM5, hits give low values 1.02 | locus YMR219W, strain ESC1, hits give low values 1.01 | [4] 1.02 | locus YNL153C, strain GIM3, hits give low values 0.999 | locus YNL298W, strain CLA4 (second series), hits give low values 1.04 | locus YNL322C, strain KRE1, hits give low values 1 | locus YNR030W, strain Alg12, hits give low values 1.03 | locus YPL055C, strain LGE1, hits give low values 1.02 | locus YPL241C, strain CIN2, hits give low values 1.02 | locus YPR135W, strain CTF4, hits give low values 0.963
